Results as given in PubChem BioAssay (EPA / NIEHS).
Records with an inconclusive call do not appear. Calls of active or inactive are those of the source. Rule for the calls: active = hit-call score of the fitted dose curve at least 0.9, where 1 is the maximum; inconclusive = response in the unintended direction; inactive = score below 0.9.

Biological target: human Peroxisome Proliferator-activated Receptor alpha (PPARa), PPARA (gene 5465) (UniProt Q07869)
Assay: NVS_NR_hPPARa: NovaScreen (NVS) Nuclear Receptor Binding Assay for human Peroxisome Proliferator-activated Receptor alpha (PPARa) (AID 2283359);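 note: activity means loss of TR-FRET signal versus DMSO baseline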
In short: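 Chemicals were first screened in duplicate at 25 uM, and active ones were retested across concentration series. Binding was monitored by TR-FRET one hour after dosing, with decreased signal against DMSO counted as activity.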

human Peroxisome Proliferator-activated Receptor alpha (PPARa), PPARA (gene 5465), sequence (Q07869 whole entry, looked up): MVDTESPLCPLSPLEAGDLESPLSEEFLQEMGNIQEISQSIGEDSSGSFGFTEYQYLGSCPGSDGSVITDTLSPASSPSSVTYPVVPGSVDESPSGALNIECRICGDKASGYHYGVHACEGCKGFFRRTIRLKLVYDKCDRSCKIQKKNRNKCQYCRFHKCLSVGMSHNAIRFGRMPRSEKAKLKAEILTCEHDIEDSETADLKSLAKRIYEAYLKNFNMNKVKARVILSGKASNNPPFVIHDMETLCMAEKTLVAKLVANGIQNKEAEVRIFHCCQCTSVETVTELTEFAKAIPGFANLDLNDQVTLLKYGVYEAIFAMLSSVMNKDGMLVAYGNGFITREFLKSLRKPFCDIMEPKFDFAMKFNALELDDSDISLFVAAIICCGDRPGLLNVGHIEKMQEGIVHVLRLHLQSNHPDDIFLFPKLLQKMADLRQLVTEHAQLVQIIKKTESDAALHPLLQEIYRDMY

Row | Structure (SMILES) | outcome
1 | CCCCCCCCSC(=O)Oc1cc(Cl)nnc1-c1ccccc1 | inactive
2 | CCCCCCCCc1ccc(O)cc1 | inactive
3 | O=C(O)C(F)(F)C(F)(F)C(F)(F)C(F)(F)C(F)(F)C(F)(F)F | inactive
4 | CC(=O)C=C(C)C | inactive
5 | C=CCc1ccc(OC)cc1 | inactive

Biological target: PGR (gene 5241) (UniProt P06401)
Assay: NVS_NR_hPR: NovaScreen (NVS) Nuclear Receptor Binding Assay for human Progestron Receptor (PR) (AID 2283360);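 note: active means loss of bound radioligand signal versus DMSO baseline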
Procedure: NVS_NR_hPR is a biochemical, single-readout assay that uses extracted gene-proteins from T47D in a cell-free assay. Measurements were taken 18 hours after chemical dosing in a 96-well plate.NVS_NR_hPR is one of one assay component(s) measured or calculated from the NVS_NR_hPR assay. It is designed to make measurements of radioligand binding, a form of binding reporter, as detected with scintillation counting signals by Lysate-based radiodetection technology.Data from the assay component NVS_NR_hPR was analyzed into 1 assay endpoint. This assay endpoint, NVS_NR_hPR, was analyzed in the positive analysis fitting direction relative to DMSO as the negative control and baseline of activity. Using a type of binding reporter, loss-of-signal activity can be used to understand changes in the binding as they relate to the gene PGR. Furthermore, this assay endpoint can be referred to as a primary readout, because the performed assay has only produced 1 assay endpoint. To generalize the intended target to other relatable targets, this assay endpoint is annotated to the nuclear receptor intended target family, where the subfamily is steroidal.
Binding assays used specific radioligands (tritiated, iodinated) with non-radioactive competitive displacement ligands in agonist or antagonist protocols (as indicated) and various reference compounds and inhibitors to titrate specific binding to receptors and transporters. Most enzyme assays (CYPs, kinases, phosphatases, proteases, HDACs) used recombinant protein and specific substrates (fluorescence mostly, some colorimetric and radioactive) and inhibitors, followed by a biochemical separation of substrate and product. All assays for the biochemical HTS were initially run in duplicate at a single concentration (10 uM for CYP450 assays and 25 uM for all others). […] Each assay was run with positive and negative controls, and concurrent controls on every plate. The follow-up (secondary) screen tested active chemical-pairs in concentration series, as well as a few additional assays not tested in the primary screen, some selected negative inactives, and several cases re-run in the concentration series for confirmatory purposes.

PGR (gene 5241), sequence (P06401 whole entry, looked up): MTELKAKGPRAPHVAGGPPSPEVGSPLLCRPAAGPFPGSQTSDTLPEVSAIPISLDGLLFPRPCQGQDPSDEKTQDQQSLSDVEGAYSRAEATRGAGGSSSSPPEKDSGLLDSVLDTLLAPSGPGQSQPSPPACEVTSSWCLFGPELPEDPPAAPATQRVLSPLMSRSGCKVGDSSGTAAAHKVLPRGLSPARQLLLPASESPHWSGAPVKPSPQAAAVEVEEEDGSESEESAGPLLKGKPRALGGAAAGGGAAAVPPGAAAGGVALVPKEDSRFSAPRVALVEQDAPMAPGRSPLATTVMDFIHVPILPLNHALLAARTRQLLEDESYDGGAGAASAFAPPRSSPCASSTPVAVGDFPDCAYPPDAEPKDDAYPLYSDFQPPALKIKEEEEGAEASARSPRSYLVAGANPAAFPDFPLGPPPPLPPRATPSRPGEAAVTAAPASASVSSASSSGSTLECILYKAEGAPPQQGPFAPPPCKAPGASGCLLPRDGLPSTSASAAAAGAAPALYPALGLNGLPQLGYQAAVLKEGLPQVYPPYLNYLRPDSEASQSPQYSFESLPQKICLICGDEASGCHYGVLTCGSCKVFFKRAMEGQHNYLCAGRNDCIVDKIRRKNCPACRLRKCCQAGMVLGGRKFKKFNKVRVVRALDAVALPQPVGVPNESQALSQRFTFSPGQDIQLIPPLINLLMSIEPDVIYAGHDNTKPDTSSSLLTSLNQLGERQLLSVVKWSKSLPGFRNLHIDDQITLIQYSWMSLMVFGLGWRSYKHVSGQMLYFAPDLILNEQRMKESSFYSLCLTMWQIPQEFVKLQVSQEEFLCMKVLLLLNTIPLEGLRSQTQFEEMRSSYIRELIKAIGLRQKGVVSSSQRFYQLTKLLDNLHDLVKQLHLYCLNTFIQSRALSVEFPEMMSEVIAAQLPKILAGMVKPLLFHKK

Row | Structure (SMILES) | AC50 | outcome
6 | CC(C)(C)CC(C)(C)c1ccc(O)cc1 | 10.8 µM (active) | –
7 | C=CC(=O)N(C)C | – | inactive
8 | Nc1cccc2ccccc12 | – | inactive
9 | COC[C@H](C)N(C(=O)CCl)c1c(C)csc1C | 8.39 µM (active) | –
10 | N#CCc1ccc(Cl)cc1 | – | inactive
